Several values for one entry are separate records, joined by “and”; a condition that tells them apart may be missing. Equal values may be shown once. Some structures have more than one record in an assay (separate samples or runs), and their calls can disagree. Activity calls are given as the source filed them. Rule for the calls: active = hit-call score of the fitted dose curve at least 0.9, where 1 is the maximum; inactive = score below 0.9.

The term AC50 denotes the concentration at which the activity in the assay is half-maximal.

Read-out in this assay: Forkhead box O1 (FOXO1), FOXO1 (gene 2308)
In words: LTEA_HepaRG_FOXO1: Life Technologies and Expression Analysis (LTEA) Assay for Forkhead box O1 (FOXO1) using HepaRG (AID 2283456). The following applies: mRNA level, 48 h; actives raise or lower the signal. As to the method: LTEA_HepaRG is a cell based, multiplexed-readout assay that uses HepaRG, a human liver cell line, with measurements taken at 48 hours after chemical dosing on a 96-well plate.LTEA_HepaRG_FOXO1 is one of 102 assay component(s) measured in the LTEA HepaRG cell culture assay. It is a marker of Cell proliferation, survival, death.Data from the assay component LTEA_HepaRG_FOXO1 was analyzed into 1 endpoint. This assay endpoint, LTEA_HepaRG_FOXO1, was analyzed with bidirectional fitting relative to DMSO as the negative control and baseline of activity. Using a type of inducible reporter, measures of mRNA induction for gain or loss-of-signal activity can be used to understand regulation of transcription factor activity. To generalize the intended target to other relatable targets, this assay endpoint is annotated to the dna binding intended target family, where the subfamily is forkhead box protein.
A total of 1060 chemcials from the ToxCast library were tested in eight-point concentration-response experiments. Cell culture and cytotoxicity assays were conducted at Thermo Fisher Scientific's Custom Services facility (Madison, WI). A single lot of human HepaRG cells (Thermo Fisher Scientific, Frederick, MD) was used for the cell culture experiments. 96-well format collagen type I coated plates of human HepaRG cells were prepared using established methods. Briefly, cryopreserved HepaRG cells were thawed, plated at a density of approximately 100,000 cells/well in HepaRG Thaw, Plate, and General Purpose media (HPRG770, Thermo Fisher Scientific), and incubated for 48 hours. 0.5% DMSO was selected as vehicle control to balance the requisite need of DMSO in HepaRG cultures to maintain differentiation (for example, baseline metabolism, proportions of hepatocytes vs. cholangiocytes), while enabling further hepatic receptor pathway activation (for example, PXR and CAR) in response to chemical exposure. 48 hours after plating, the culture medium was replaced with HepaRG Serum-Free Incudtion Media. Cells were exposed to each test chemical in duplicate and maintained in CO2 incubators for another 48 hours. Chemical plates were thawed to room temperature and 200x concentrations of treatment groups were prepared. 8-point conentration-reponse curves were made with the highest exposure at 100 uM, followed by half-log dilutions, all in 0.5% DMSO. Each test plate contained variouse controls, induction positive controls (1mM phenobarbital), cytotoxicity positive controls ([…] aflatoxin B1), vehicle controls (0.5% DMSO), and total lysis controls (0.5% DMSO). Cell morphology images were taken using an Essen IncuCyte FLR automated microscope, with six 96-well plates imaged in about 24 minutes. Images were captured and exported and JPEG files. Spent culture media was transfered to black-well plates for the LDH assay, and remaining media was sorted at -80 C for later use. Cells were treated with RLT buffer and frozen until shipped for gene expression analysis. Total RNA was isolated from the cell suspension in 75 uL of Buffer RLT (Qiagen, Germantown, MD 20874) by Quintiles/Expression Analysis (Durham, NC) using a custom isolation procedure. Total RNA from each plate well was transferred to a preamplification plate. Fluidigm's 96.96 Dynamic ArrayTM (Fluidigm, Amsterdam, the Netherlands) technology was used for gene expression analyses by quantitative reverse transcription polymerase chain reaction (qRT-PCR, performed by Quintiles/Expression Analysis, Durham, NC)89. Standard TaqManTM Assays (Applied Biosystems/ThermoFisher Scientific, Foster City, CA) were used to assess the expression of 93 genes selected based on their selectivity and sensitivity to important hepatic receptors known to be modulated by environmental chemicals; importance in human hepatocyte functionality; and hepatotoxicity. […]
Regarding `CC(=O)[C@H]1CC[C@H]2[C@@H]3CCC4=CC(=O)CC[C@]4(C)[C@H]3CC[C@]12C`, the half-maximal activity concentration (AC50) was 80.5 µM (active). As for `C#CCOC(=O)[C@@H](C)Oc1ccc(Oc2ncc(Cl)cc2F)cc1`, the compound was called inactive. For the compound `CN(C)C(=O)Nc1ccc(Cl)c(Cl)c1`, the compound was classed as inactive. Consider `CC(=O)S[C@@H]1CC2=CC(=O)CC[C@]2(C)[C@H]2CC[C@@]3(C)[C@@H](CC[C@@]34CCC(=O)O4)[C@H]12`, for which the outcome was inactive. In the case of `CC(C)(c1ccc(O)cc1)c1ccc(O)cc1`, the outcome was inactive. With `CC1(C)C(C=C(Cl)Cl)C1C(=O)OCc1cccc(Oc2ccccc2)c1` (stereo not given), the call was inactive.

For the compound `CC(C)CCCCCCc1ccc(O)cc1`, the outcome was inactive. Same read-out and setting: next, `COC(=O)CSc1cc(N=c2sc(=O)n3n2CCCC3)c(F)cc1Cl`: “inactive”; `CCCCOCCOCCOCc1cc2c(cc1CCC)OCO2`: “inactive”. In the case of `CCCCOC(=O)[C@@H](C)Oc1ccc(Oc2ccc(C(F)(F)F)cn2)cc1`, the compound was classed as inactive.

`CCOC(=O)COc1cc(-n2ncc(C(F)(F)F)c(C)c2=O)c(F)cc1Cl`: the compound was classed as inactive. The same measure, in the same setting: in the case of `CCN(Cc1c(F)cccc1Cl)c1c([N+](=O)[O-])cc(C(F)(F)F)cc1[N+](=O)[O-]` it was “inactive”; in that of `CCSC(=O)N(CC(C)C)CC(C)C`, “inactive”; in that of `COC(=O)c1ccccc1C(=O)O`, “inactive”.

For the compound `CCN(CC)C(=O)c1cccc(C)c1`, the outcome was inactive. As to `CCCCCOC(=O)COc1cc(N2C(=O)C3=C(CCCC3)C2=O)c(F)cc1Cl`, the compound was classed as inactive. As to `CCC(C)OC(=O)N1CCCCC1CCO` (stereo not given), the result was inactive. The same measure, in the same setting: in the case of `CCCCC(CC)COC(=O)c1ccccc1C(=O)O` (stereo not given) it was “inactive”; in that of `CCCCC(CC)CN1C(=O)C2C3C=CC(C3)C2C1=O` (stereo not given), “inactive”.

Take `Cc1nn(C)c(Oc2ccccc2)c1C=NOCc1ccc(C(=O)OC(C)(C)C)cc1`: the AC50 was 2.81 µM (active).

Consider `S=C(S)NCCNC(=S)S.[Mn+2].[S-]C([S-])=NCCN=C([S-])[S-].[Zn+2]`, for which the AC50 is 4.79 µM (active) and 9.06 µM (active); the compound was called inactive. For the compound `c1ccc(Nc2ccccc2)cc1`, the result was inactive. With `CCOC(=O)c1ccc(O)cc1`, the outcome was inactive.

As for `COC(=O)c1ccc(I)cc1S(=O)(=O)NC(=O)Nc1nc(C)nc(OC)n1`, the result was inactive.

Turning to `c1ccc2[nH]c(-c3cscn3)nc2c1`, the compound was called inactive. Consider `CCOC(=O)C(C)Oc1ccc(Oc2nc3ccc(Cl)cc3o2)cc1` (stereo not given), for which the result was inactive. Same read-out and setting: in the case of `COCCO` it was “inactive”; in that of `CCCCOC(=O)C(C)Oc1ccc(Oc2ccc(C(F)(F)F)cn2)cc1` (stereo not given), “inactive”.

In the case of `CCNc1nc(N)nc(Cl)n1`, the outcome was inactive. Consider `S=C([S-])NCCNC(=S)[S-].[Mn+2]`, for which the half-maximal activity concentration (AC50) is 9.26 µM (active).

For the compound `O=C(O)C1(C(=O)Nc2ccc(Cl)cc2Cl)CC1`, the outcome was inactive. For `O=C(O)c1ccccc1`, the call was inactive.

As to `N#CSCSc1nc2ccccc2s1`, the compound was classed as inactive. For `C[C@]12CC[C@@H]3c4ccc(O)cc4C[C@@H](CCCCCCCCCS(=O)CCCC(F)(F)C(F)(F)F)[C@H]3[C@@H]1CC[C@@H]2O` (stereo not given in full), the AC50 is 0.0681 µM (active).

With `O=C(c1ccccc1)C1CCCCC1`, the call was inactive.

As for `CCCOC(=O)NCCCN(C)C`, the compound was classed as inactive. For `N[C@@H](Cc1cc(I)c(Oc2ccc(O)c(I)c2)c(I)c1)C(=O)O`, the result was inactive.

Turning to `CCOC(=O)C(C)Oc1ccc(Oc2cnc3cc(Cl)ccc3n2)cc1` (stereo not given), the call was inactive. In the case of `COc1c(Cl)ccc(Cl)c1C(=O)O`, the call was inactive.

Source of the values: PubChem BioAssay (EPA / NIEHS).
